Compounds without any hit were thinned out: in the full panel of roughly 83,000, 20% have a hit.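 Results are percent growth after 48 hours of single-concentration exposure. 100 means growth as in untreated cells, lower positive values show inhibition; negative values down to -100 show cell death.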 A number with no mark means an inactive call. The source made the active and inactive calls. Rule for the calls: active = growth percent below 10; inactive = the rest.
Test system: HCT-15 colon
Experiment: NCI-60 one-dose screen, 48 h (100 = growth as untreated, 0 = no growth, -100 = all killed)
Conditions: 10 µM unless noted

Question: With `COc1ccccc1N1CCN(CC(O)COc2c(Br)c(Br)c(Br)c3c2OC(C)(C)C3)CC1` (stereo not drawn) as the compound, how does the growth read?
Answer: 24.6%

Question: With `CC(=O)N[C@@H](CNC(=O)c1cc(NC(=O)c2cc(NC(=O)c3cc(NC(=O)c4nccn4C)cn3C)cn2C)cn1C)CC(=O)Nc1cn(C)c(C(=O)Nc2cc(C(=O)Nc3cc(C(=O)Nc4cc(C(=O)NCCCN(C)CCCNC(=O)c5cccc(C(=O)O)c5)n(C)c4)n(C)c3)n(C)c2)n1` as the compound, how does the growth read?
Answer: 103%

Question: `O=[N+]([O-])c1ccc(NS(=O)(=O)c2cc(Cl)ccc2Cl)c2ccccc12` was tested. Which growth did it give?
Answer: 54.2%

Question: How did the growth turn out when `CN1CCN(C(=O)/C=C/c2ccc([N+](=O)[O-])o2)CC1` was run?
Answer: 63.8%

Question: `CCn1cc(/C=C2\Oc3cc(OCC#N)ccc3C2=O)c2cc(OC)ccc21` was tested. Which growth did it give?
Answer: 21.5%

Question: Which growth does the source give for `S=c1ssnc1-c1ccccn1` here?
Answer: 14.1%

Question: Which growth does the source give for `COc1ccc2c(c1)nnc1c3cccnc3[nH]c21` here?
Answer: 12.2%

Question: How did the growth turn out when `COc1cccc(/C=N/C(=S)NC2(C)C3CCC(C3)C2(C)C)c1O` (stereo not drawn) was run?
Answer: 32.5%

Question: For `CC1(C)Cc2c(Br)c(Br)c(Br)c(OCC(O)CN3CCN(c4ccccn4)CC3)c2O1` (stereo not drawn), which growth is on record?
Answer: 79.7%

Question: How did the growth turn out when `O=C1OC(c2ccc(-c3ccccc3)cc2)=C/C1=C/C=C/c1ccccc1` was run?
Answer: 109%

Question: Which growth does the source give for `CCCCCn1ncc(-c2c(O)c(O)cc3c(O)c(-c4c(C)cc5c(-c6cnn(CCCCC)n6)c(O)c(O)cc5c4O)c(C)cc23)n1` here?
Answer: 14%

Question: Which growth does the source give for `CCC1S/C(=N\N=C(/C)c2cc3ccccc3o2)N(c2ccccc2)C1=O` (stereo not drawn) here?
Answer: 107%

Question: `CS(=O)(=O)OCC(COS(C)(=O)=O)C(c1ccccc1)c1ccccc1` was tested. Which growth did it give?
Answer: 108%

Question: With `CC(=O)c1cc2c(N)c(C(=O)Nc3cccc(Cl)c3)sc2nc1C` as the compound, how does the growth read?
Answer: 72.4%

Question: `ClC1c2ccccc2CCc2ccccc21` was tested. Which growth did it give?
Answer: 88.2%

Question: With `CCOC(=O)C(C)(CSSCC(C)(NC(=O)c1ccc2ccccc2c1)C(=O)OCC)NC(=O)c1ccc2ccccc2c1` (stereo not drawn) as the compound, how does the growth read?
Answer: 82.2%

Question: Which growth does the source give for `COc1ccccc1S(=O)(=O)Nc1ccc2c3c(cc(-c4ccoc4)nc13)C(=O)N2C` here?
Answer: 66.6%

Question: `CN1CCN(Cn2nc(-c3cc(Cl)cc(Cl)c3Cl)n(/N=C/c3ccc(Cl)cc3)c2=S)CC1` was tested. Which growth did it give?
Answer: 93.5%

Question: `Cc1ccn2cc(Cc3cc(=O)oc4c3ccc3ccccc34)c(=O)nc2c1` was tested. Which growth did it give?
Answer: 97.4%

Question: For `C=C1C(=O)O[C@H]2[C@H]1CC/C(COC(=O)c1ccc(Br)cc1)=C\CC[C@@]1(C)O[C@@H]21`, which growth is on record?
Answer: -26.3% (active)

Question: How did the growth turn out when `COc1cc2ncnc(Oc3ccc(NC(=O)Nc4ccc(CN5CCOCC5)c(C(F)(F)F)c4)c4ccccc34)c2cc1OC` was run?
Answer: 32.9%

Question: Which growth does the source give for `Cc1cccc(NC(=O)CCc2ccc(N3C(N)=NC(N)=NC3(C)C)cc2)c1` here?
Answer: 103%

Question: For `CN(C)c1ncc(C#Cc2c(F)cccc2F)c2ccccc12`, which growth is on record?
Answer: 88.1%

Question: How did the growth turn out when `O=C(NC(=S)Nc1ccc(Cl)cc1)c1ccccc1` was run?
Answer: 93.6%

Question: `COc1cc2nc(C(=O)N3CCCCC3)cc(Nc3ccccc3)c2cc1OC` was tested. Which growth did it give?
Answer: 102%

Question: How did the growth turn out when `Oc1ccc(O)c(-[n+]2ccccc2)c1` was run?
Answer: 105%

Question: With `COc1cc2c(/C=C3/C(=O)Nc4ccc(O)cc43)c(Cl)n(Cc3cc(OC)c(OC)c(OC)c3)c2cc1C` as the compound, how does the growth read?
Answer: 38.1%

Question: Which growth does the source give for `N#Cc1c(N)nc2c(c1N)C(c1ccc(Cl)cc1)C1=C(CCCC1=O)N2c1sc2c(c1C#N)CCCC2` (stereo not drawn) here?
Answer: 102%

Question: Which growth does the source give for `COc1ccc2c(c1)nnn1c3ncccc3c(N=O)c21` here?
Answer: -33.2% (active)

Question: `COc1cc(NC(C)CCCN2C(=O)c3ccccc3C2=O)c2nc(C)ccc2c1OC` (stereo not drawn) was tested. Which growth did it give?
Answer: 89.8%

Question: With `O=C(Nc1ccc(F)cc1)Nc1ccc(Cl)c([N+](=O)[O-])c1` as the compound, how does the growth read?
Answer: 11.1%

Question: With `COc1cc(/C=C/C(=O)c2c(C)n([O-])c3cc(C)c(C)cc3[n+]2=O)cc(OC)c1OC` as the compound, how does the growth read?
Answer: 51.7%

Question: Which growth does the source give for `CCC1S/C(=N\N=C(/C)c2cccs2)N(c2ccccc2)C1=O` (stereo not drawn) here?
Answer: 99%

Question: How did the growth turn out when `O=C(Nc1cccc([N+](=O)[O-])c1)c1ccc2ccccc2c1O` was run?
Answer: 66%

Question: `CC(C)(C)OC(=O)N1CCN(CCn2cc(C(F)(F)F)c3c(Cl)ncnc32)CC1` was tested. Which growth did it give?
Answer: 10.9%

Question: Which growth does the source give for `COc1cc(NC(C)CCCN2C(=O)c3ccccc3C2=O)c2ncccc2c1OC` (stereo not drawn) here?
Answer: 94.1%

Question: Which growth does the source give for `CSc1nc(N)nc2c1ncn2C` here?
Answer: 102%

Question: `O=C1C(SCCO)=C(SCCO)C(=O)N1c1ccc(-c2ccccc2)cc1` was tested. Which growth did it give?
Answer: -21.6% (active)

Question: `OCc1cnccc1NC12CC3CC(CC(C3)C1)C2` was tested. Which growth did it give?
Answer: 103%

Test system: HT29 colon
Experiment: as above
Conditions: 10 µM unless noted

Question: `COc1ccccc1N1CCN(CC(O)COc2c(Br)c(Br)c(Br)c3c2OC(C)(C)C3)CC1` (stereo not drawn) was tested. Which growth did it give?
Answer: 5.44% (active)

Question: Which growth does the source give for `CC(=O)N[C@@H](CNC(=O)c1cc(NC(=O)c2cc(NC(=O)c3cc(NC(=O)c4nccn4C)cn3C)cn2C)cn1C)CC(=O)Nc1cn(C)c(C(=O)Nc2cc(C(=O)Nc3cc(C(=O)Nc4cc(C(=O)NCCCN(C)CCCNC(=O)c5cccc(C(=O)O)c5)n(C)c4)n(C)c3)n(C)c2)n1` here?
Answer: 67.6%

Question: How did the growth turn out when `O=[N+]([O-])c1ccc(NS(=O)(=O)c2cc(Cl)ccc2Cl)c2ccccc12` was run?
Answer: 59.4%

Question: With `CN1CCN(C(=O)/C=C/c2ccc([N+](=O)[O-])o2)CC1` as the compound, how does the growth read?
Answer: 81.8%

Question: `CCn1cc(/C=C2\Oc3cc(OCC#N)ccc3C2=O)c2cc(OC)ccc21` was tested. Which growth did it give?
Answer: 5.44% (active)

Question: `S=c1ssnc1-c1ccccn1` was tested. Which growth did it give?
Answer: 33.6%

Question: Which growth does the source give for `COc1ccc2c(c1)nnc1c3cccnc3[nH]c21` here?
Answer: -27.1% (active)

Question: With `COc1cccc(/C=N/C(=S)NC2(C)C3CCC(C3)C2(C)C)c1O` (stereo not drawn) as the compound, how does the growth read?
Answer: 101%

Question: Which growth does the source give for `CC1(C)Cc2c(Br)c(Br)c(Br)c(OCC(O)CN3CCN(c4ccccn4)CC3)c2O1` (stereo not drawn) here?
Answer: 69.7%

Question: How did the growth turn out when `O=C1OC(c2ccc(-c3ccccc3)cc2)=C/C1=C/C=C/c1ccccc1` was run?
Answer: 113%

Question: Which growth does the source give for `CCCCCn1ncc(-c2c(O)c(O)cc3c(O)c(-c4c(C)cc5c(-c6cnn(CCCCC)n6)c(O)c(O)cc5c4O)c(C)cc23)n1` here?
Answer: -20.9% (active)

Question: With `CCC1S/C(=N\N=C(/C)c2cc3ccccc3o2)N(c2ccccc2)C1=O` (stereo not drawn) as the compound, how does the growth read?
Answer: 98%

Question: For `CS(=O)(=O)OCC(COS(C)(=O)=O)C(c1ccccc1)c1ccccc1`, which growth is on record?
Answer: 100%

Question: Which growth does the source give for `CC(=O)c1cc2c(N)c(C(=O)Nc3cccc(Cl)c3)sc2nc1C` here?
Answer: 82.3%

Question: `ClC1c2ccccc2CCc2ccccc21` was tested. Which growth did it give?
Answer: 74.1%

Question: `CCOC(=O)C(C)(CSSCC(C)(NC(=O)c1ccc2ccccc2c1)C(=O)OCC)NC(=O)c1ccc2ccccc2c1` (stereo not drawn) was tested. Which growth did it give?
Answer: 81.2%

Question: For `COc1ccccc1S(=O)(=O)Nc1ccc2c3c(cc(-c4ccoc4)nc13)C(=O)N2C`, which growth is on record?
Answer: 43.8%

Question: With `CN1CCN(Cn2nc(-c3cc(Cl)cc(Cl)c3Cl)n(/N=C/c3ccc(Cl)cc3)c2=S)CC1` as the compound, how does the growth read?
Answer: 117%

Question: Which growth does the source give for `Cc1ccn2cc(Cc3cc(=O)oc4c3ccc3ccccc34)c(=O)nc2c1` here?
Answer: 87.8%

Question: With `C=C1C(=O)O[C@H]2[C@H]1CC/C(COC(=O)c1ccc(Br)cc1)=C\CC[C@@]1(C)O[C@@H]21` as the compound, how does the growth read?
Answer: -51.8% (active)

Question: Which growth does the source give for `COc1cc2ncnc(Oc3ccc(NC(=O)Nc4ccc(CN5CCOCC5)c(C(F)(F)F)c4)c4ccccc34)c2cc1OC` here?
Answer: 14.2%

Question: With `Cc1cccc(NC(=O)CCc2ccc(N3C(N)=NC(N)=NC3(C)C)cc2)c1` as the compound, how does the growth read?
Answer: 17.1%

Question: Which growth does the source give for `CN(C)c1ncc(C#Cc2c(F)cccc2F)c2ccccc12` here?
Answer: 70.6%

Question: How did the growth turn out when `O=C(NC(=S)Nc1ccc(Cl)cc1)c1ccccc1` was run?
Answer: 87%

Question: For `COc1cc2nc(C(=O)N3CCCCC3)cc(Nc3ccccc3)c2cc1OC`, which growth is on record?
Answer: 104%

Question: With `Oc1ccc(O)c(-[n+]2ccccc2)c1` as the compound, how does the growth read?
Answer: 93.6%

Question: With `COc1cc2c(/C=C3/C(=O)Nc4ccc(O)cc43)c(Cl)n(Cc3cc(OC)c(OC)c(OC)c3)c2cc1C` as the compound, how does the growth read?
Answer: 10.4%

Question: With `N#Cc1c(N)nc2c(c1N)C(c1ccc(Cl)cc1)C1=C(CCCC1=O)N2c1sc2c(c1C#N)CCCC2` (stereo not drawn) as the compound, how does the growth read?
Answer: 81.2%

Question: Which growth does the source give for `COc1ccc2c(c1)nnn1c3ncccc3c(N=O)c21` here?
Answer: -48.8% (active)

Question: How did the growth turn out when `COc1cc(NC(C)CCCN2C(=O)c3ccccc3C2=O)c2nc(C)ccc2c1OC` (stereo not drawn) was run?
Answer: 98.4%

Question: Which growth does the source give for `O=C(Nc1ccc(F)cc1)Nc1ccc(Cl)c([N+](=O)[O-])c1` here?
Answer: 13.6%

Question: Which growth does the source give for `COc1cc(/C=C/C(=O)c2c(C)n([O-])c3cc(C)c(C)cc3[n+]2=O)cc(OC)c1OC` here?
Answer: 70.6%

Question: Which growth does the source give for `CCC1S/C(=N\N=C(/C)c2cccs2)N(c2ccccc2)C1=O` (stereo not drawn) here?
Answer: 91%

Question: `O=C(Nc1cccc([N+](=O)[O-])c1)c1ccc2ccccc2c1O` was tested. Which growth did it give?
Answer: 93.9%

Question: Which growth does the source give for `CC(C)(C)OC(=O)N1CCN(CCn2cc(C(F)(F)F)c3c(Cl)ncnc32)CC1` here?
Answer: 23.5%

Question: With `COc1cc(NC(C)CCCN2C(=O)c3ccccc3C2=O)c2ncccc2c1OC` (stereo not drawn) as the compound, how does the growth read?
Answer: 101%

Question: For `CSc1nc(N)nc2c1ncn2C`, which growth is on record?
Answer: 87.1%

Question: How did the growth turn out when `O=C1C(SCCO)=C(SCCO)C(=O)N1c1ccc(-c2ccccc2)cc1` was run?
Answer: 70.2%

Question: How did the growth turn out when `OCc1cnccc1NC12CC3CC(CC(C3)C1)C2` was run?
Answer: 88.7%

Source: PubChem BioAssay (NCI)
